Screening results as filed in PubChem.
Hits are enriched below; roughly 2.4% of the tested compounds scored in any of these assays.
D2 ag-1: agonists of human D2 dopamine receptor (beta-arrestin). 0.084% of 360,000 active. activation, % (concentration not given with the values). DiscoveRx PathHunter D2 beta-arrestin, luminescence, 90 min; 100% = 57 uM dopamine signal. P14416; in the data active = activation above about 40%
Target sequence (P14416 whole entry, looked up): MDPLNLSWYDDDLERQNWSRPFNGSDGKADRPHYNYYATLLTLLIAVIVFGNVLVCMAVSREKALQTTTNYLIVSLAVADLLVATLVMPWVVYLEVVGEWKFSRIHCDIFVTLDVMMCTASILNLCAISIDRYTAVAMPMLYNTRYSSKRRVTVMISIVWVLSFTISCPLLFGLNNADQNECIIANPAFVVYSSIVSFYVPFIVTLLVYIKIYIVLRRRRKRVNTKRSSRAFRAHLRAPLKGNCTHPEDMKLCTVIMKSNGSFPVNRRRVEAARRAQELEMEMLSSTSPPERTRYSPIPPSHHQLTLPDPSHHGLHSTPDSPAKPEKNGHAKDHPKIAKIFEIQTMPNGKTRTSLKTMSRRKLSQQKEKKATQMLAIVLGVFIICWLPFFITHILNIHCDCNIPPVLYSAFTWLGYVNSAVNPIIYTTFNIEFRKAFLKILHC
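DiscoveRx PathHunter D2 beta-arrestin cells (2,100/well) attached overnight, then compound-stimulated 90 min at 37 C in HBSS/10 mM HEPES/0.1% Tween-20 buffer; beta-galactosidase complementation read by luminescence after 1 h at ambient temperature. Dopamine 57 uM final (EC100) as control.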
D2 antagonist: antagonizes the human D2 dopamine receptor. 2% of 340,000 active. inhibition, % at 10 µM. P14416. HEK293 TREx D2 cells, calcium flux, dopamine EC80; in the data active = inhibition above about 30%; inactive = below that, where a call was filed
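Inhibition of EC80 dopamine-driven calcium flux, recorded kinetically, defines activity here; cells are a tetracycline-induced HEK293 T-REx line expressing force-coupled D2.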
D2 PAM-1: D2 dopamine receptor (human) potentiation; AID 485347; 0.34% of 340,000 active; HEK293 T-REx D2, calcium flux, EC20 dopamine potentiation; P14416; potentiation, % at 10 µM;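 active = potentiation over 3 SD above the plate norm, cut at about 30% in these data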
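Tetracycline-induced HEK293 T-REx cells force-coupled to calcium signalling expressed D2; compounds were pin-added after a 10 s baseline, read kinetically 180 s, then an EC20 dopamine challenge followed with a further 180 s calcium read.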
D2 ag-2: D2 dopamine receptor (human) agonism; AID 485358; HEK293 T-REx D2 cells, calcium flux agonist mode; 0.53% of 340,000 active; P14416; activation, % at 2 µM;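 active = activation over 3 SD above normal in the single-dose calcium agonist read, cut at about 30% in these data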
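HEK293 Trex D2 cells, tetracycline-induced, o/n 30 C 5% CO2; no-wash Ca dye, RT 30–90 min; 10-cycle baseline, 23 nl cpd added, kinetic Ca read 180 s; agonist hits = positive Ca response.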
D2 PAM-2: positive allosteric modulators of human D2 dopamine receptor; DiscoveRx D2 beta-arrestin cells, luminescence, 90 min; 100% = 57 uM dopamine signal; potentiation, % (no concentration beside the values); 0.23% of 360,000 active; P14416; AID 624464; in the data active = potentiation above about 50%
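PathHunter D2 cells, attached overnight at 37 deg C, received compound in DMSO plus dopamine at EC20 (50 nM final) for 90 min at 37 deg C. Beta-arrestin recruitment was read as luminescence after 1 h with detection reagent at ambient temperature.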
A number is an active result.

Results for CC1CCN(Cc2c(C(=O)N/N=C/c3cccc(Cl)c3)nnn2-c2nonc2N)CC1 ?
D2 ag-1: inactive; D2 antagonist: inactive; D2 PAM-1: 37.5; D2 ag-2: inactive; D2 PAM-2: inactive

What do the screens show for `COCCn1c(=O)[nH]c2cc(C(=O)Nc3cccc(F)c3)ccc2c1=O`?
D2 ag-1: inactive; D2 antagonist: inactive; D2 PAM-1: inactive; D2 ag-2: 40; D2 PAM-2: inactive

What do the screens show for `Brc1cccc(OCCN2CCCCC2)c1`?
D2 ag-1: inactive; D2 antagonist: 48; D2 PAM-1: inactive; D2 ag-2: inactive; D2 PAM-2: inactive

What do the screens show for `Cc1nn(CC(=O)Nc2ccc(OC(F)(F)F)cc2)c(=O)c2c(C)n(-c3ccc(Cl)cc3)nc12`?
D2 PAM-1: inactive; D2 ag-2: inactive

How did COc1ccc(N2CCN(c3nc(Cl)nc(Nc4ccc(F)cc4)n3)CC2)cc1 do in these assays?
D2 ag-1: inactive; D2 antagonist: inactive; D2 PAM-1: inactive; D2 ag-2: inactive; D2 PAM-2: inactive

Results for COc1ccc(NC2=NCC(=O)N2c2ccccc2F)cc1 ?
D2 ag-1: inactive; D2 antagonist: 37; D2 PAM-1: inactive; D2 ag-2: inactive; D2 PAM-2: inactive

Results for O=CC(O)C1OC(=O)C(O)C1O (stereo not given) ?
D2 ag-1: inactive; D2 PAM-2: inactive

Results for Cc1cc(C)nc(SCC(=O)N2CCC(C(N)=O)CC2)n1 ?
D2 ag-1: inactive; D2 antagonist: inactive; D2 PAM-1: 30.3; D2 ag-2: inactive; D2 PAM-2: inactive

What do the screens show for `O=C(CCCN1Cc2ccccc2C1)c1ccc(F)cc1`?
D2 ag-1: inactive; D2 antagonist: 79; D2 PAM-1: inactive; D2 ag-2: inactive; D2 PAM-2: inactive

How did COc1ccc(Nc2nc(C(=O)N3CCc4cc(OC)c(OC)cc4C3)cs2)cc1 do in these assays?
D2 ag-1: inactive; D2 antagonist: inactive; D2 PAM-1: inactive; D2 ag-2: inactive; D2 PAM-2: inactive

How did O=C(CCC(=O)Nc1ccc(Br)cc1)N/N=C/c1ccc(O)cc1 do in these assays?
D2 ag-1: inactive; D2 antagonist: 33.3; D2 PAM-1: inactive; D2 ag-2: inactive; D2 PAM-2: inactive

What do the screens show for `Cc1cc2ccccc2c(=O)n1CC(=O)NCC(=O)N1CCN(c2ccccc2)CC1`?
D2 ag-1: inactive; D2 antagonist: 64.0; D2 PAM-1: inactive; D2 ag-2: inactive; D2 PAM-2: inactive

How did C1=CC2c3ccccc3NC(c3ccncc3)C2C1 (stereo not given) do in these assays?
D2 ag-1: inactive; D2 antagonist: inactive; D2 PAM-1: inactive; D2 ag-2: inactive; D2 PAM-2: 70.4

How did CSc1ccc(CCNC(=O)c2sc3ncccc3c2-n2cccc2)cc1 do in these assays?
D2 PAM-1: inactive; D2 ag-2: inactive

Results for C=CCNCCCCOc1ccc(OCc2ccccc2)cc1 ?
D2 ag-1: inactive; D2 antagonist: inactive; D2 PAM-1: inactive; D2 ag-2: inactive; D2 PAM-2: inactive

How did COc1ccc(N2CCN(C(=O)c3cc(S(=O)(=O)N4CCCCCC4)ccc3OC)CC2)cc1 do in these assays?
D2 ag-1: inactive; D2 antagonist: 40; D2 PAM-1: inactive; D2 ag-2: inactive; D2 PAM-2: inactive

What do the screens show for `O=S(=O)(c1ccc(N=C2NN=C(c3cc(F)ccc3F)CS2)cc1)N1CCOCC1`?
D2 ag-1: inactive; D2 antagonist: inactive; D2 PAM-1: 30; D2 ag-2: inactive; D2 PAM-2: inactive

Results for Cc1ccccc1NC(=O)Cn1c(=O)n(Cc2ccc3c(c2)OCO3)c(=O)c2ccc(C(=O)NC3CCCCC3)cc21 ?
D2 PAM-1: inactive; D2 ag-2: inactive

How did CCOC(=O)c1[nH]c2c(c1Cc1ccccc1)C(=O)CC(c1ccc(Cl)cc1)C2 (stereo not given) do in these assays?
D2 PAM-1: inactive; D2 ag-2: inactive

What do the screens show for `COc1ccc(C2c3ccc4ccccc4c3Oc3ncn(CCO)c(=N)c32)cc1OC` (stereo not given)?
D2 ag-1: inactive; D2 PAM-2: inactive

Results for Cc1cccc2sc(NC(=O)C3CCCN(S(=O)(=O)c4cccc5nonc45)C3)nc12 (stereo not given) ?
D2 ag-1: inactive; D2 antagonist: inactive; D2 PAM-1: 39.2; D2 ag-2: inactive; D2 PAM-2: inactive

What do the screens show for `CN(C)c1ccc(/C=C/C(=O)c2c(O)c3ccccc3oc2=O)cc1`?
D2 ag-1: inactive; D2 antagonist: inactive; D2 PAM-1: inactive; D2 ag-2: 39; D2 PAM-2: inactive

How did COc1ccc(C(C)(C)C)cc1NC(=O)CCc1c(C)noc1C do in these assays?
D2 ag-1: inactive; D2 antagonist: 63; D2 PAM-1: inactive; D2 ag-2: inactive; D2 PAM-2: inactive

What do the screens show for `CC(=O)CSc1nc(-c2ccccc2)[nH]c1S(=O)(=O)c1ccc(C)cc1`?
D2 PAM-1: inactive; D2 ag-2: inactive

Results for N#Cc1cc(NCC2CCCO2)c([N+](=O)[O-])cc1C#N (stereo not given) ?
D2 ag-1: inactive; D2 antagonist: inactive; D2 PAM-1: inactive; D2 ag-2: inactive; D2 PAM-2: 50.1

How did Cc1ccccc1NC(=O)NCCCN1CCN(C)CC1 do in these assays?
D2 ag-1: inactive; D2 antagonist: inactive; D2 PAM-1: inactive; D2 ag-2: inactive; D2 PAM-2: inactive

How did O=C(COc1ccc(Br)cc1Cl)Nc1ncn[nH]1 do in these assays?
D2 PAM-1: inactive; D2 ag-2: inactive

What do the screens show for `COc1ccc(C(=O)NCc2cccnc2)cc1Br`?
D2 ag-1: inactive; D2 antagonist: inactive; D2 PAM-1: inactive; D2 ag-2: inactive; D2 PAM-2: inactive

Results for Cc1noc(C)c1S(=O)(=O)NCCN1CCN(c2ccccc2)CC1 ?
D2 ag-1: inactive; D2 antagonist: 33; D2 PAM-1: inactive; D2 ag-2: 31; D2 PAM-2: inactive

How did C=Cc1ccc(N=Cc2c(O)ccc3ccccc23)cc1 do in these assays?
D2 ag-1: inactive; D2 antagonist: 44; D2 PAM-1: inactive; D2 ag-2: inactive; D2 PAM-2: inactive

How did COc1ccc(-c2nc(C)c(CCNC(=O)C(=O)Nc3ccccc3C#N)s2)cc1OC do in these assays?
D2 PAM-1: inactive; D2 ag-2: inactive
